Our source for the growth values is PubChem BioAssay (NCI).

Some test systems named below: SR leukemia; RPMI-8226 leukemia; OVCAR-8 ovarian; OVCAR-5 ovarian; OVCAR-4 ovarian; SK-OV-3 ovarian; IGROV1 ovarian; OVCAR-3 ovarian; HS 578T breast; NCI/ADR-RES ovarian.
Common to all, as to assay: NCI-60 one-dose screen, 48 h (100 = growth as untreated, 0 = no growth, -100 = all killed)
Holding throughout (details): 10 µM unless noted

About 83,000 compounds went through this panel and 20% of them were active in at least one assay; those are over-represented in the sample as a whole.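 Growth was measured after 48 h exposure to one concentration of compound in 96-well plates. Values under 10 count as active.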 Values without a mark were called inactive. Active and inactive are the calls of the source.

Turning to `Nc1c(C(=O)Nc2c(Cl)cccc2Cl)sc2nc3c(cc12)C(=O)CCC3`, the growth is 36.4% with SR leukemia; 65.5% in the assay on RPMI-8226 leukemia; 62.7% in the assay on OVCAR-8 ovarian; 86.5% in the assay on OVCAR-5 ovarian; 65.6% in the assay with OVCAR-4 ovarian; 32.2% in the assay on SK-OV-3 ovarian. In addition, the growth in the assay with IGROV1 ovarian was 71.9%; with OVCAR-3 ovarian, 11.2%; in the assay on HS 578T breast it was 13.4%; in the assay on NCI/ADR-RES ovarian, 17.1%.

Take `COc1cc(NC(C)CN(CC(C)C)C(C)C)c2ncccc2c1` (stereo not given): the growth in the assay with SR leukemia was 90.2%; in the assay on RPMI-8226 leukemia, 102%; in the assay with OVCAR-8 ovarian, 90.1%; with OVCAR-5 ovarian, 109%; in the assay on OVCAR-4 ovarian it was 40.2%; in the assay on SK-OV-3 ovarian it was 101%. Further, the growth with IGROV1 ovarian was 110%; in the assay with OVCAR-3 ovarian it was 92.9%; in the assay with HS 578T breast, 115%; with NCI/ADR-RES ovarian it was 93.3%.

For `CCCCC[C@H]1C/C=C2/C(=O)C=C[C@@H]2C/C=C\CCCC(=O)O[C@@H](CCCCC)C/C=C2/C(=O)C=C[C@@H]2C/C=C\CCCC(=O)O1`, the growth with SR leukemia was -21.5% (active); in the assay with RPMI-8226 leukemia, -30.4% (active); in the assay with OVCAR-8 ovarian it was -20.7% (active); in the assay on OVCAR-5 ovarian it was -68.2% (active); in the assay on OVCAR-4 ovarian, -74.3% (active); in the assay with SK-OV-3 ovarian, -52.7% (active). For the same compound, the growth with IGROV1 ovarian was -68.3% (active); in the assay on OVCAR-3 ovarian it was -93.5% (active); in the assay on HS 578T breast it was 4.33% (active); in the assay on NCI/ADR-RES ovarian, -2.14% (active).

Consider `Cc1ccc(C)c2c1CCC2C(C)C` (stereo not given), for which the growth with SR leukemia was 89.3%; with RPMI-8226 leukemia, 96.7%; with OVCAR-8 ovarian, 100%; in the assay with OVCAR-5 ovarian, 98.3%; in the assay on OVCAR-4 ovarian, 100%; in the assay on SK-OV-3 ovarian, 92.9%. Further, the growth with IGROV1 ovarian is 103%; in the assay with OVCAR-3 ovarian, 104%; in the assay with HS 578T breast, 100%; with NCI/ADR-RES ovarian, 105%.

On to `C=C1C(=O)O[C@H]2[C@H]1CC/C(Cn1cc(-c3ccc(F)cc3)nn1)=C\CC[C@@]1(C)O[C@@H]21`, for which the growth is -15.1% (active) in the assay on SR leukemia; -34.1% (active) in the assay on RPMI-8226 leukemia; -16% (active) in the assay with OVCAR-8 ovarian; -1.87% (active) in the assay with OVCAR-5 ovarian; 13.7% in the assay with OVCAR-4 ovarian; 102% in the assay on SK-OV-3 ovarian. For the same compound, the growth in the assay with IGROV1 ovarian was -40.3% (active); in the assay with OVCAR-3 ovarian, -91.3% (active); in the assay on HS 578T breast, 58.1%; with NCI/ADR-RES ovarian, 35.6%.

With `N#CC1c2ccccc2-c2ccccc2N1C(=O)c1ccccc1` (stereo not given), the growth is 65.2% in the assay with SR leukemia; 26.4% in the assay on RPMI-8226 leukemia; 22.3% in the assay on OVCAR-8 ovarian; 41.8% in the assay on OVCAR-5 ovarian; 38.1% with OVCAR-4 ovarian; 54.3% with SK-OV-3 ovarian. In addition, the growth with IGROV1 ovarian is 24.2%; in the assay with OVCAR-3 ovarian, -8.36% (active); in the assay on HS 578T breast, 7.52% (active); with NCI/ADR-RES ovarian it was -47.4% (active).

Consider `NCCn1cc(-c2nc(-c3c[nH]c4ncccc34)cs2)c2cc(F)ccc21`, for which the growth is -5.68% (active) with SR leukemia; 59.2% with RPMI-8226 leukemia; 76.1% with OVCAR-8 ovarian; 92.6% in the assay on OVCAR-5 ovarian; 59.8% in the assay on OVCAR-4 ovarian; 78.9% in the assay on SK-OV-3 ovarian. Also, the growth is 47.1% in the assay with IGROV1 ovarian, 85.6% with OVCAR-3 ovarian, 81.9% in the assay with HS 578T breast and 86.4% in the assay on NCI/ADR-RES ovarian.

As to `Cn1cc(-c2csc(-c3cn(CCNC(=O)OC(C)(C)C)c4ccccc34)n2)c2cccnc21`, the growth with SR leukemia is 75.6%; in the assay with RPMI-8226 leukemia, 42.1%; in the assay on OVCAR-8 ovarian, 45%; in the assay with OVCAR-5 ovarian, 115%; in the assay with OVCAR-4 ovarian it was 49.2%; with SK-OV-3 ovarian, 94.9%. Besides, the growth was 64.7% with IGROV1 ovarian, 86.3% with OVCAR-3 ovarian, 82.1% in the assay on HS 578T breast and 56% in the assay with NCI/ADR-RES ovarian.

Consider `N#C/C(=C\c1ccc(-c2ccc(Br)cc2)o1)c1nc(-c2cccs2)cs1`, for which the growth in the assay on SR leukemia was 90.4%; in the assay with RPMI-8226 leukemia it was 92.8%; with OVCAR-8 ovarian it was 106%; in the assay on OVCAR-5 ovarian, 95.6%; in the assay on OVCAR-4 ovarian, 96.3%; in the assay on SK-OV-3 ovarian, 111%. Besides, the growth is 88.1% in the assay on IGROV1 ovarian, 110% in the assay with OVCAR-3 ovarian, 108% with HS 578T breast and 95% in the assay on NCI/ADR-RES ovarian.

Regarding `Cc1ccc(S(=O)(=O)Nc2ccc(-c3cc(-c4cccc(F)c4)c(C#N)c(N)n3)cc2)cc1`, the growth in the assay on SR leukemia was 8.01% (active); with RPMI-8226 leukemia, -3.27% (active); in the assay on OVCAR-8 ovarian, 7.02% (active); with OVCAR-5 ovarian, 45.5%; in the assay with OVCAR-4 ovarian, -63.4% (active); in the assay on SK-OV-3 ovarian it was 71.8%. Moreover, the growth with IGROV1 ovarian was -66.3% (active); in the assay with OVCAR-3 ovarian, -79.4% (active); with HS 578T breast, 31.4%; in the assay with NCI/ADR-RES ovarian, 41%.

For the compound `Cc1cc(N2CCCCC2)nc(N(CCNc2ccnc3cc(Cl)ccc23)Cc2ccco2)n1`, the growth in the assay with SR leukemia is -15.8% (active); with RPMI-8226 leukemia, -36.5% (active); in the assay with OVCAR-8 ovarian it was 22.3%; in the assay on OVCAR-5 ovarian, 50.2%; with OVCAR-4 ovarian it was 43.2%; with SK-OV-3 ovarian, 77.9%. For the same compound, the growth in the assay on IGROV1 ovarian was 18.1%; with OVCAR-3 ovarian, -40% (active); in the assay with HS 578T breast it was 51.4%; in the assay on NCI/ADR-RES ovarian, 10.5%.

Take `Cc1cc2nc3c4cc(O)ccc4n(CCN(C)C)c3nc2cc1C`: the growth with SR leukemia was 8.05% (active); in the assay with RPMI-8226 leukemia, -11.2% (active); with OVCAR-8 ovarian it was -18.6% (active); in the assay with OVCAR-5 ovarian, -11.6% (active); in the assay with OVCAR-4 ovarian, 4.91% (active); in the assay with SK-OV-3 ovarian, -2.47% (active). For the same compound, the growth is -26.4% (active) with IGROV1 ovarian, 3.66% (active) in the assay on OVCAR-3 ovarian, 14.1% in the assay with HS 578T breast and -40.2% (active) with NCI/ADR-RES ovarian.

Turning to `CC(=O)OCCCCCCn1c2ccccc2c2c3c(c4c5ccccc5n(C)c4c21)C(=O)N(O)C3=O`, the growth is 17.1% in the assay on SR leukemia; 31.2% with RPMI-8226 leukemia; 66.3% with OVCAR-8 ovarian; 98.6% in the assay with OVCAR-5 ovarian; 70.5% in the assay with OVCAR-4 ovarian; 86.9% in the assay with SK-OV-3 ovarian. For the same compound, the growth with IGROV1 ovarian is 49.6%; with OVCAR-3 ovarian it was 77.2%; in the assay on HS 578T breast it was 124%; in the assay with NCI/ADR-RES ovarian, 52.1%.
